Results on 34 compounds are retold here after PubChem BioAssay AID434927 (Sanford-Burnham Center for Chemical Genomics, 2010).

Activity calls are given as the source filed them.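 The calls were made as follows: active = inhibition above about 23% in any of six single-dose repeats (limit read from the data); inactive = the rest.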

For the assay, the target named is Intestinal-type alkaline phosphatase (Homo sapiens) (UniProt P09923). The assay can be described thus: suppression of intestinal alkaline phosphatase activity – biochemical, luminescence, single concentration, uHTS hits, confirmation (AID 434927).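 Also: plate controls were DMSO wells with enzyme for no effect and wells lacking enzyme for full effect.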 As to conditions: purified human IAP, CDP-Star luminescence, 30 min; at 8.3 µM; active compounds read high.
Sequence of Intestinal-type alkaline phosphatase (Homo sapiens) (P09923 whole entry, looked up): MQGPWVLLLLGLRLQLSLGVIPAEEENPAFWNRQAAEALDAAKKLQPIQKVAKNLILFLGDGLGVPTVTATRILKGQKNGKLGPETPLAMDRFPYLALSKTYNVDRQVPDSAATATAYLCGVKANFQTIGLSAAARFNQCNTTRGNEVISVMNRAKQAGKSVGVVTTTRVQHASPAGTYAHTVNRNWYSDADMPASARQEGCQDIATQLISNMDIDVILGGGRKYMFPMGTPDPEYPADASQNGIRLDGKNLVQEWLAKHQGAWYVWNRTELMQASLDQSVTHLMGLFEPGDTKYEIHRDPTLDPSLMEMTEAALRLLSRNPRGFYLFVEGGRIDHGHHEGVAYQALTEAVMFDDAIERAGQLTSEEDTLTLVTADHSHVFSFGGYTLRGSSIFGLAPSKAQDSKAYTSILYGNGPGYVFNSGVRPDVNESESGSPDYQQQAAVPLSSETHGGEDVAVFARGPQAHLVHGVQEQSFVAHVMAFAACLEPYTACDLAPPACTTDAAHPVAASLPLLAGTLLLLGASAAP
For `C#CCOCCOCCOCCNc1nc(N2CCN(C(=O)CCCCCCCCCCNC(=O)[C@H]([C@@H](C)CC)n3cc(CCCCN=C(N)N)nn3)CC2)nc(N2CCN(C(=O)CCCCCCCCCCNC(=O)[C@H](CO)n3cc(CCCSC)nn3)CC2)n1`, the inhibition (usually the relative decrease from the control value, in per cent) is 38.5% (active).

`O=c1c(O[C@@H]2O[C@H](CO)[C@@H](O)[C@H](O)[C@H]2O)c(-c2ccc(O)c(O)c2)oc2cc(O)cc(O)c12`: the inhibition was 48% (active).

Take `O=C(NNc1ncnc2c1cnn2-c1ccc(F)cc1)c1ccco1`: the inhibition was -47.2% (inactive).

For the compound `N#Cc1c(-c2ccccc2)nc(N2CCOCC2)[nH]c1=O`, the inhibition was 27.5% (active).

For the compound `O=C(COc1ccc(Br)cc1)NCCCn1ccnc1`, the inhibition was 50.5% (active).

Regarding `O=C(CCN1CCN(Cc2ccccc2)CC1)NNC(=O)Nc1cccc(C(F)(F)F)c1`, the inhibition is -0.057% (inactive).

Turning to `Cc1ccc(O)c(/C=N/NC(=O)c2[nH]ncc2Br)c1`, the inhibition was 23.2% (active).

On to `COc1cc(/C=C2\SC(=S)N(N(C)c3ccccc3)C2=O)ccc1O`, for which the inhibition was 60.4% (active).

For `Cc1cc2cc3c(cc2nc1SCC(=O)Nc1nc(C)c(C)s1)OCO3`, the inhibition is 43.9% (active).

Regarding `Cc1ccc(O)c(N/C=C/C(=O)c2ccc(F)cc2)c1`, the inhibition was -120% (inactive).

As to `CC(C)C(=O)NC(=S)Nc1ccccc1C(=O)Nc1ccccc1`, the inhibition was -108% (inactive).

As to `Cc1ccc(NCc2ccc([N+](=O)[O-])s2)cc1`, the inhibition was 26.1% (active).

Take `C/C(=N/NC(=O)c1ccc(Cn2cccn2)o1)c1cccc(NC(=O)c2ccncc2)c1`: the inhibition was -101% (inactive).

As to `O=C(N/N=C/c1ccc2cccnc2c1)c1nc2ccccc2c(=O)[nH]1`, the inhibition is -193% (inactive).

As to `O=C(NC1CCCCCC1)c1ccc(-n2cnnc2)cc1`, the inhibition is -58.8% (inactive).

For the compound `CNc1nnc(-c2cc3ccccc3oc2=O)s1`, the inhibition was 33.1% (active).

As for `CN(Cc1ccccc1)C(=O)Nc1ccc(Cl)cc1`, the inhibition is -58.7% (inactive).

With `O=C(CSc1ncn[nH]1)NCCc1ccccc1`, the inhibition is -113% (inactive).

In the case of `c1ccc(-c2cccc(-c3ccccn3)n2)nc1`, the inhibition is -113% (inactive).

As for `CC1(C)C[C@@H](O)CC2(C1)C[C@]1(C)CC(O)[C@H]2C(C)(C)C1` (some centres undefined), the inhibition is -93.3% (inactive).

Consider `O=C(NNC(=S)NC(=O)c1ccccc1)c1cccnc1`, for which the inhibition was -320% (inactive).

Turning to `c1ccc(-c2nnc(CN3CCC4(CC3)OCCO4)o2)cc1`, the inhibition was 29.7% (active).

For the compound `O=C(NNC(=S)NCc1ccco1)c1ccccc1Br`, the inhibition is 41.4% (active).

As to `CC(=O)Nc1cccc(-c2csc(Nc3ccccn3)n2)c1`, the inhibition is -94.1% (inactive).

Turning to `Cc1nc2c3ccccc3nc(NNC(=O)CCC(=O)N3CCCC(C)C3)n2n1` (centres undefined), the inhibition is -41.6% (inactive).

For the compound `COc1cc(/C=C/C(=O)OCC(=O)NC(=O)NC2CCCCC2)ccc1OC(F)F`, the inhibition is 78.7% (active).

`Nc1ccc(-c2c3ccc(=O)cc-3oc3cc(O)ccc23)cc1C(=O)O`: the inhibition was 64.5% (active).

As for `CCC(NC(=S)NC1CCCCC1)c1ccc(C(C)C)cc1` (centres undefined), the inhibition was -24.1% (inactive).

Consider `O=C(O)COn1c(-c2ccc(Cl)cc2)nc2ccc(Cl)cc21`, for which the inhibition is 26.6% (active).

With `COc1ccc(C2=NN(C3=NN=C(N)Cc4ncnn43)C(O)(C(F)(F)F)C2)cc1` (centres undefined), the inhibition was 42% (active).

As to `O=C1Nc2ccc(Br)cc2C12NNc1ccccc1O2` (centres undefined), the inhibition is 35% (active).

With `Cc1ccccc1CNC(=O)c1ccccc1N`, the inhibition is 37.2% (active).

With `COc1ccccc1N(C)S(=O)(=O)c1ccc(Cl)c(C(=O)NNC(=O)c2ccccc2O)c1`, the inhibition is 59.4% (active).

As to `CCn1c2ccccc2c2cc(NC(=O)c3coc(=O)c(Br)c3)ccc21`, the inhibition is 39.2% (active).
